Sampled rows, rich in hits. Any-hit rate of the full collection: about 2.4%.
Prx2 Sm inh: blocks S. mansoni peroxiredoxin 2 enzymatic activity; S. mansoni Prx2 activity coupled to TGR/GSH (TGR is thioredoxin glutathione reductase), NADPH fluorescence loss, qHTS; Potency, µM; 0.07% of 65,000 active
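Prx2 activity was followed as the loss of NADPH fluorescence (ex 365/em 450 nm), read every 30 sec for 8 min after H2O2 start. The enzyme mix (50 nM Prx2, 25 nM TGR, GSH, NADPH; pH 7.4 phosphate buffer) was incubated with compound for 15 min at room temperature first.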
Anthrax LT inh: inhibitors of anthrax lethal toxin internalization; Cells, anthrax lethal toxin internalization, FRET ratio (460/530); Potency, µM (series often up to 40 µM), for inactives: at the highest dose activity change, negative = inhibition, most hits filed as inhibitors; 0.67% of 70,000 active; AID 912; also: % is scaled to controls: 0 for no effect and ±100 for the full control effect; nearly all actives have a fitted effect of over 50% in size
AmpC inh det: inhibitors of E. coli AmpC beta-lactamase with detergent | purified AmpC, nitrocefin hydrolysis with detergent | Potency, µM (series often up to 28.7 µM), without a hit: at the top dose activity change, negative = inhibition | 0.09% of 71,000 active; active = well fitted curve in the direction sought with a large enough effect; inconclusive = small, poorly fitted or top-dose-only effect; also: % is scaled to controls: 0 for no effect and ±100 for the full control effect
Target sequence (P00811 whole entry, looked up): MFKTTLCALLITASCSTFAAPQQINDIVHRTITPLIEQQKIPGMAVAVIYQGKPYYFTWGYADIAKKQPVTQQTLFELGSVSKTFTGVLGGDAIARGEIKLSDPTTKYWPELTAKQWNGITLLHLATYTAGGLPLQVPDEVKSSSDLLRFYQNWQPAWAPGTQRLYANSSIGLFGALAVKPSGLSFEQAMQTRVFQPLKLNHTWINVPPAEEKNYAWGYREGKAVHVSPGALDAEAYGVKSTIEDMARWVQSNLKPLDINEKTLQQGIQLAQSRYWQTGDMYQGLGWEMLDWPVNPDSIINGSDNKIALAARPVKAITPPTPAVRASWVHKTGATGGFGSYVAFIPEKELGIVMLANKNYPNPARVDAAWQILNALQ
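E. coli AmpC (5.3 nM) in 20 mM phosphate pH 7.0 with 0.01% Triton X-100, preincubated 15 min RT with compound; nitrocefin (2 uL of 800 uM stock) hydrolysis followed by 480 nm absorbance every 20 s over 4 min.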
AmpC nodet inh: blocks E. coli AmpC beta-lactamase in absence of detergent. 1.8% of 71,000 active. AID 585. P00811. Potency, µM (top dose mostly 28.7 µM), without a hit: at the highest dose activity change, negative = inhibition. AmpC nitrocefin hydrolysis, absorbance 480 nm, no detergent; also: % of control where 0% means no effect
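Enzyme, pH 7.0 phosphate. Compound titrations were pre-incubated with AmpC for 15 min at room temperature before nitrocefin (stock 800 uM) addition; product formation was recorded at 480 nm every 20 s for 4 min.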
Starred values were filed as active, the others as inactive; ? = inconclusive; nt = no result shown; ! = not active in a repeat; [ ] = another dose, or the depositor's remark. Unless noted, calls follow the shape of the full dose curve. Potency is read from the fitted curve at half-maximal effect.

SMILES	Prx2 Sm inh	Anthrax LT inh	AmpC inh det	AmpC nodet inh
CC1=C(C(=O)N(C)C)C(c2ccc(Cl)c(Cl)c2)NC(=O)N1 (stereo unspecified)	>57	?	-5%	8%
CSc1ccc(C2Nc3ccccc3-c3cc(C)nn32)cc1 (stereo unspecified)	>57	13µM*	2%	3%
Cc1csc(NC(=O)CCCSc2nc3ccccc3s2)n1	>57	-18%	2%	1%
CC1(C(=O)NC2CCCCCC2)CCC(=O)N1Cc1ccc2c(c1)OCO2 (stereo unspecified)	>57	-2%	3%	41%
NC(=O)c1c(NC(=O)CSc2nnc(-c3ccccc3)n2CC2CCCO2)sc2c1CCC2 (stereo unspecified)	>57	-16%	4%	77%
CCOC(=O)N1CCN(c2c(N3CCc4ccccc43)c(=O)c2=O)CC1	nt	?	14%	4µM*[single pt active]
Nc1ncnc2c1ncn2[C@@H]1O[C@@H](CO)[C@H](O)[C@@H]1O	>57	?	-2%	0%
CC(=O)c1ccsc1B(O)O	nt	-5%	nt	nt
COc1cccc(Cn2nnc(C(=O)Nc3cc(Cl)ccc3OC)c2N)c1	>57	?	12%	-22%
Cn1nc(-c2ccc(Cl)cc2)c2cc(C(=O)N3CCCC3)sc21	>57	?	11%	42%
CCN1CCN(CCNC(=O)C2CCN(Cc3nc(-c4ccc(Cl)cc4)oc3C)CC2)CC1	>57	?	12%	4µM*[single pt active]
O=C(COc1ccccc1)Nc1cccc(-c2nnc(-c3ccccc3)o2)c1	>57	10µM*	10%	-3%
Cc1ccc(/C(C#N)=C\c2cn(C)c3ccccc23)cc1	>57	7.9µM*	-9%	-10%
CC1=CS/C(=C(/C#N)C(=O)N2CCCCC2)N1c1ccccc1	nt	2%	-1%	5%
O=C(O)CC[P+](c1ccccc1)(c1ccccc1)c1ccccc1	>57	0%[8 µM]	-5%[5.75 µM]	8%[5.75 µM]
COc1ccc(N2CSC3=C(C#N)C(c4cc(OC)ccc4OC)CC(=O)N3C2)c(OC)c1 (stereo unspecified)	>57	?	1%	41%
COc1ccc(S(=O)(=O)c2c(N)n(Cc3ccco3)c3nc4ccccc4nc23)cc1	>57	?	-1%	13µM*
CC(NC(=O)c1noc2c1CCCCC2)c1ccccc1 (stereo unspecified)	>57	9%	11%	4µM*[single pt active]
CN(C)C(=O)c1ccc(-c2ccc3ncnc(N4CCC(C(=O)O)CC4)c3c2)cc1	>57	-13%	9%	2%
O=C(Cn1ncc2c(=O)oc3ccccc3c21)NCCN1CCN(c2ccccc2F)CC1	>57	0%	12%	4µM*[single pt active]
C[C@H](Cc1ccc(O)c(O)c1)[C@@H](C)Cc1ccc(O)c(O)c1	>57	16µM*!	-5%	-24%
CCn1cc(C(=O)NCCCOC)c(=O)c2cc(S(=O)(=O)N(C)C)ccc21	>57	-1%	13%	3.2µM*[single pt active]
O=C1c2ccccc2C(Nc2ccc3c(c2)OCCO3)N1Cc1ccc2c(c1)OCO2 (stereo unspecified)	>57	?	11%	4µM*[single pt active]
COC(=O)c1ccc2c(=O)n(Cc3ccco3)c(SCC(=O)Nc3ccc(C)c(Cl)c3)nc2c1	>57	-4%	-2%	13µM*
O=C(O)CNCCc1ccccc1	>57	-10%[8 µM]	-3%[5.75 µM]	5%[5.75 µM]
SMILES	Prx2 Sm inh	Anthrax LT inh	AmpC inh det	AmpC nodet inh
CN1/C(=C/C(=O)c2nc(S(C)(=O)=O)ncc2Cl)C(C)(C)c2ccccc21	>57	13µM*	-2%	32%
Cc1oc2c(O)c(O)ccc2c(=O)c1-c1cnn(-c2ccccc2)c1	nt	7.9µM*	3%	-7%
O=C(CCCCn1c(=O)[nH]c2ccccc2c1=O)N1CCN(c2ncccn2)CC1	>57	-8%	14%	4µM*[single pt active]
CC(=O)c1c(O)c(C)c(O)c2c1OC1=CC(=O)[C@H](C(C)=O)C(=O)[C@]12C	>57	?	-3%	-5%
CCOC(=O)N1CCN(c2c(NCCCN(CC)c3cccc(C)c3)c(=O)c2=O)CC1	>57	1%	-3%	84%
N#CC1(O)CCCCC1	nt	-7%	9%	-1%
O=C(C1CCCN1S(=O)(=O)c1cccc2cccnc12)N1CCc2ccccc2C1 (stereo unspecified)	>57	-9%	8%	4µM*[single pt active]
COC(=O)[C@@]1(Cc2ccc(OC)cc2)[C@H]2c3cc(C(=O)N4CCCC4)n(CCF)c3C[C@H]2CN1C(=O)c1ccccc1	>57	8%	-1%	151%
Cc1nc(NC(=O)c2ccccc2)sc1-c1csc(NCc2ccco2)n1	>57	?	14%	13µM*
C=C1C/C(=C\C)C(=O)O[C@@H]2CCN3CC=C(COC(=O)[C@]1(C)O)[C@H]23	>57	nt	-3%	-5%
O=C(Nc1ccc(Cl)cc1)N(Cc1cccs1)Cc1cccs1	nt	-21%	2%	5µM*
CCCC[C@@H]1C[C@H]1C(NC(=O)c1ccco1)c1ccccc1C(F)(F)F (stereo partly specified)	>57	?	-4%	-18%
O=C(NCCO)c1ccc2[nH]c3c(c2c1)CCCC3	nt	-13%	5%	2%
Cc1ccc2oc(=O)c3cc(C(=O)NCc4ccco4)sc3c2c1	>57	?	10%	4µM*[single pt active]
CCOC(=O)N1CCC(Nc2c(NCCCN(C)Cc3ccccc3)c(=O)c2=O)CC1	>57	6%	15%	4µM*[single pt active]
COC(=O)C1=C(C)NC2=C(C(=O)CC(C)(C)C2)C1c1cccc(C)n1 (stereo unspecified)	>57	28%	11%	0%
CCOC(=O)C1CCCN(c2c(N3CCN(c4ccccn4)CC3)c(=O)c2=O)C1 (stereo unspecified)	>57	1%	11%	4µM*[single pt active]
CCc1ccc(C2C(C#N)=C(N)SC(N)=C2C#N)cc1	nt	13µM*	-7%	-16%
COc1ccccc1C(=O)N(Cc1nc(-c2ccc(Cl)cc2)no1)C(C)C	>57	13µM*	14%	92%
O=C(NCCCN1CCCC1)c1ccc(CS(=O)(=O)c2ccc(Br)cc2)o1	>57	-13%	13%	4µM*[single pt active]
Cn1c(=O)c2nc(-c3ccc(Cl)cc3Cl)oc2c2ccccc21	>57	-19%	13%	2.5µM*
CN(C1CCCCC1)S(=O)(=O)c1ccc2c(c1)c(=O)c(C(=O)NCCN1CCCC1)cn2C	>57	10µM*	10%	91%
Cc1nc2ccc(S(=O)(=O)NC(C(=O)NCc3ccco3)C(C)C)cc2s1 (stereo unspecified)	>57	-9%	14%	4µM*[single pt active]
COc1ccc(/C=C/N(CCc2ccc(OC)c(OC)c2)C(=O)c2ccccn2)cc1	nt	-5%[8 µM]	nt	nt
Cc1ccc(OCC(O)CN2CCN(CC(O)COc3ccc(C)cc3)CC2)cc1 (stereo unspecified)	>57	8%	2%	103%
Cc1cc(NC(=O)c2cc(-c3ccccn3)nc3ccccc23)no1	>57	?	-5%	18%
COC(=O)[C@@]1(Cc2ccc(OC)cc2)[C@H]2c3cc(C(=O)N4CCCC4)n(CCc4c[nH]c5ccc(OC)cc45)c3C[C@H]2CN1C(=O)c1ccccc1	>57	0%	0%	127%
CCOC(=O)C1CCN(CC(O)COc2ccc(C(C)(C)C)cc2)CC1 (stereo unspecified)	>57	-15%	-1%	60%
CCOC(=O)OCC1OC(C#Cc2ccc(F)cc2F)C=CC1OC(=O)OCC (stereo unspecified)	nt	1%[8 µM]	nt	nt
COc1ccc(C2CC(c3cccc(OC)c3)n3nc(N)nc3N2)cc1 (stereo unspecified)	>57	-5%	9%	4µM*[single pt active]
